An excerpt weighted towards active compounds, which were near 7.3% of everything screened.
3T3 cytotox = kills NIH 3T3 cells; 94,000 compounds, 4.3% hits; NIH 3T3 viability, CellTiter-Glo ATP luminescence, 48-72 h; Potency, µM (series often up to 96.7 µM), for inactives: top-dose activity change, negative = cytotoxicity, most hits filed as inhibitors; note: potency is the fitted concentration of half-maximal effect; nearly all actives have a fitted effect of over 55% in size
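Mouse fibroblast NIH 3T3 cells, 400 per well, received compound via pintool and were incubated for 48 or 72 hr prior to CellTiter-Glo ATP luminescence measurement.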
FLuc inh = blocks purified firefly luciferase enzyme activity; P08659; purified P. pyralis luciferase, luminescence, biochemical; Potency, µM (highest dose often 115 µM), hits mostly inhibitors; 76,000 compounds, 2.5% hits; AID 1347043; note: potency is the fitted concentration of half-maximal effect; nearly all actives have a fitted effect of over 65% in size
Target sequence (P08659 whole entry, looked up): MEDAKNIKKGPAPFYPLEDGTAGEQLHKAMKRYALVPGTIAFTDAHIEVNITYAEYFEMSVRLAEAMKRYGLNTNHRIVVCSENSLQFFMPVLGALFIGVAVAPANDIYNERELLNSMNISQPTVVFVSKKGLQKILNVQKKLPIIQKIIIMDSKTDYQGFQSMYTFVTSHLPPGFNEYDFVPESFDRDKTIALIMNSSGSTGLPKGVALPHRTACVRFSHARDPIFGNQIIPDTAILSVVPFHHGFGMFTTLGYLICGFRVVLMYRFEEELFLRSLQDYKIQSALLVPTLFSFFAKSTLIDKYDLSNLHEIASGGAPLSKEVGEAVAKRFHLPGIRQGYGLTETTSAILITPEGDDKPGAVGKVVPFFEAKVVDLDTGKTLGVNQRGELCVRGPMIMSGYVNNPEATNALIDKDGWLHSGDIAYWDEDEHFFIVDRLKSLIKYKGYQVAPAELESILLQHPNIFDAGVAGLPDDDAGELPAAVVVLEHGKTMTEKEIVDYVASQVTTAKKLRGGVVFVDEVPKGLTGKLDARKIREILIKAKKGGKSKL
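Purified 10nM P. pyralis luciferase with 10uM D-luciferin and 10uM ATP in 50mM Tris acetate pH 7.5, 10mM Mg acetate, 0.01% Tween-20, 0.05% BSA. qHTS titration; luminescence read by CCD imager.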
HEK293 viab = counter-screen for SNCA expression inhibitors: cell viability; HEK-293-SNCA-luc viability, GF-AFC fluorescence, 24 h; Potency, µM (highest dose often 57.1 µM), for inactives: at the top dose activity change, negative = cytotoxicity, hits mostly cytotoxic; 150,000 compounds, 0.12% hits; AID 1671193;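 note: potency is the fitted concentration of half-maximal effect; 0% = DMSO-treated cells and -100% = medium-only wells without cells; nearly all actives have a fitted effect of over 30% in size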
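HEK-293-SNCA-luc cells (1500/well) plated 24 h, then exposed 24 h to a dilution series; GF-AFC added 30 min at 37C, fluorescence 405/540 nm; normalised to medium-only and DMSO wells, Hill fit.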
SNCA expr inh = SNCA gene expression inhibition; HEK-293 SNCA-luciferase knock-in, luminescence, 24 h; Potency, µM (doses to about 57.2 µM), for the others: top-dose activity change, negative = inhibition, usual class: inhibitors; 140,000 compounds, 0.17% hits;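 note: potency is the fitted concentration of half-maximal effect; plate controls were DMSO cells for no effect and cell-free wells for full effect; nearly all actives have a fitted effect of over 45% in size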
IP6K1 inhibitor = blocks human inositol hexakisphosphate kinase 1; IP6K1 kinase, ADP-Glo luminescence, 2 h; hits give low values; 140,000 compounds, 0.81% hits; Q92551; AID 1645851; activity change, % (series mostly up to about 58 µM); in the data active = activity change below about -25%
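ADP-Glo luminescence measures ADP made by human IP6K1 during a 2 h RT reaction with ATP/IP6 (mix at 1.3 mM/130 uM); top library doses 57.5 and 19.1 uM final.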
HEK cytotox = cytotoxic compounds in HEK 293 cells; HEK 293 viability, ATP luminescence (CellTiter-Glo), 48-72 h; Potency, µM (series often up to 115 µM), for inactives: at the top dose activity change, negative = cytotoxicity, actives largely listed as inhibitors; 94,000 compounds, 6.6% hits; note: potency is the fitted concentration of half-maximal effect; nearly all actives have a fitted effect of over 60% in size
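Pintool-delivered compounds were incubated with HEK 293 cells (250 cells/well) at 37 degree Celsius for 48 or 72 hr. ATP-dependent luminescence (CellTiter-Glo) then reported remaining viable cells.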
* hit, by the source's call; i = inactive; ? = inconclusive; · = no result shown; [ ] = remark or other dose. Unless noted, calls come from the whole dose curve; as a rule, active = well fitted curve in the direction sought with a large enough effect; inconclusive = small, poorly fitted or top-dose-only effect, or another doubt; inactive = no such curve, though single readings can be large; an effect the other way counts as inactive or inconclusive. Unless noted, % is set by controls: 0 for no effect and ±100 for the full control effect.

SMILES | 3T3 cytotox | FLuc inh | HEK293 viab | SNCA expr inh | IP6K1 inhibitor | HEK cytotox
CC(C)c1ccc(CC(=O)N2CCCc3ncc(C(=O)NCCc4c[nH]c5ccccc45)cc32)cc1 | 11µM* | i | -7% | ? | 5 | 25µM*
Cc1cc(Cl)ccc1OCCN1CCN(CC2(O)CCCNC2)CC1 (configuration not stated) | 22µM* | i | -2% | 5% | 2 | 13µM*
Clc1ccc(C2CN(c3cc(C4CC4)ncn3)CCO2)cc1 (configuration not stated) | ? | i | -16% | 5% | 17 | 25µM*
CN1CCN(CCCNC(=O)CCC[C@@H]2[C@H]3CCCN4CCC[C@@H](CN2Cc2ccccc2)[C@@H]34)CC1 | -3% | i | -21% | 1% | -11 | -11%
Cn1ccc2cc(-c3ccc4ncn(Cc5ccccn5)c(=O)c4n3)ccc21 | 89µM* | 45µM* | -13%[87.6 µM] | 38%[87.6 µM] | -8 | -23%[172 µM]
CNC(=O)c1cc(C2CC2)nc2onc(C3CCCN(C(C)=O)C3)c12 (configuration not stated) | 3%[138 µM] | · | · | · | 0 | -9%[172 µM]
CCOc1ccccc1CN1CCCN(S(C)(=O)=O)C(c2ccccc2)CC(=O)NCC1 (configuration not stated) | -30% | i | -5% | -5% | -1 | -12%
COc1cccc(NC(=O)Cn2c(C)ccc(NS(=O)(=O)c3ccccc3)c2=O)c1 | -1% | i | -18% | ? | -1 | -3%
CCN1c2cc(C(=O)Nc3ccc(F)cc3)ccc2C(=O)N2CCCCC21 (configuration not stated) | ? | i | ? | 4% | -5 | ?
Cc1nnc2ccc(N3CCN(C(=O)Nc4ccccc4F)CC3)nn12 | ? | · | · | · | 2 | -1%
COCC(=O)N[C@@H]1CN(C(=O)C2CC2)CC[C@@H]1c1nc(C)no1 | ? | i | 17% | ? | 16 | 7%
O=C(NCCOc1ccccc1)C1CN(c2ccc(Cl)cc2)C(=O)N1 (configuration not stated) | -4% | i | 0% | -14% | -3 | -5%
COc1ccc(CC(=O)NC2CCN(Cc3cccc(-c4cccs4)c3)CC2)cc1 | -32% | · | -4%[12.5 µM] | -2% | 21 | -31%
C[C@]1(CO)[C@H]2Cc3sc(NC(=O)c4cccc(F)c4)nc3[C@@H](CC(=O)NCc3ccco3)[C@]2(C)CC[C@H]1O | ? | i | -11% | ? | -5 | ?
O=C1NCCCc2[nH]c(-c3cnn(-c4cccc(F)c4)c3)nc21 | -24% | 22µM* | -17% | 76% | -3 | ?
COc1ccccc1-c1ccc(C(=O)N2CCC(NC(=O)Nc3ccccc3)CC2)cc1 | ? | · | 1%[12.5 µM] | -13% | -2 | 40µM*
Cc1cc(C2CC(C(=O)NCCc3ccccc3)CN(C(=O)C3CC3)C2)ccc1F (configuration not stated) | 32µM* | i | -6% | 0% | 17 | ?
CC(C)C[C@@H]1N[C@H](C(=O)NCc2ccccc2)Cc2cn(Cc3cccnc3)c3cccc1c23 | ? | i | -11% | ? | 7 | 25µM*
CC(C)c1noc(-c2cn(C3CCCN(C(=O)c4ccc(F)c(Cl)c4)C3)nn2)n1 (configuration not stated) | ? | i | -9% | 5% | 3 | ?
O=c1oc2ccccc2cc1-c1cn2cc(Cc3cc(Cl)ccc3Cl)sc2n1 | · | · | 14% | -3% | 1 | ·
COc1ccc(C(=O)N[C@@H]2CN(Cc3ccccc3)C[C@H]2CO)cn1 | ? | i | ? | ? | 5 | 28µM*
COc1ccc(CC(=O)N2CCC(Cc3nc(-c4ccc(F)cc4)no3)CC2)cc1 | ? | i | -1% | -14% | 4 | ?
COc1cc([C@H]2Oc3cc([C@H]4Oc5cc(O)cc(O)c5C(=O)[C@H]4O)ccc3O[C@H]2CO)ccc1O | · | · | 15% | ? | · | ·
CC(=O)NC1(C)CCN(Cc2ccc(-c3ccccc3Oc3ccccc3)cc2)C1 (configuration not stated) | 40µM* | i | -16%[87.6 µM] | -18%[87.6 µM] | 3 | 56µM*
COCc1nc(-c2ccc(OC3CN(S(=O)(=O)c4ccccc4C)C3)cc2)no1 | ? | i | -21% | -37% | 8 | 14µM*
SMILES | 3T3 cytotox | FLuc inh | HEK293 viab | SNCA expr inh | IP6K1 inhibitor | HEK cytotox
COCCOC(=O)N1CCC(COc2ccc3c(cnn3CCC(=O)O)c2)CC1 | ? | i | 0%[87.6 µM] | 5%[87.6 µM] | 8 | -14%[172 µM]
O=C(NCc1ccccc1Cl)c1nc2sccn2c1-c1cccc(C(F)(F)F)c1 | ? | · | -8% | -5% | -3 | 25µM*
Cc1ccc(C(=O)Nc2ccc3c(N4CCOCC4)ncnc3c2)cc1 | ? | 16µM* | -17% | 26% | 7 | ?
CCCn1cc2c3c(cccc31)CN(C(=O)COc1ccc(F)cc1)CC2 | ? | i | 7% | -3% | 23 | 45µM*
Cc1nc(C)c(C(=O)N2CCC(Cn3c(C)cnc3C3CCC3)C2)s1 (configuration not stated) | -15% | · | 12% | 3% | 22 | ?
Cc1ncoc1C(=O)N1CCCCCC1c1nnc(-c2ccccc2)o1 (configuration not stated) | -12% | i | -9% | 13% | -5 | -14%
CC(C)C[C@@H]1N[C@H](C(=O)NCCN(C)C)Cc2cn(Cc3ccccn3)c3cccc1c23 | 28µM* | i | -23%[87.6 µM] | -8%[87.6 µM] | -1 | ?
O=Cc1cccc(N2CCN(C(=O)N3CCOCC3)CC2=O)c1 | ? | · | -3% | 0% | 21 | -5%
CC1(COc2ccccc2)COc2ccc(C(=O)Nc3ccc4[nH]ccc4c3)cc2N1 (configuration not stated) | 35µM* | ? | -22%[87.6 µM] | -24%[87.6 µM] | 3 | 45µM*
Cc1csc(NC(=O)c2cnc3c(c2)N([S+](=O)([O-])c2cccnc2)CCC3)n1 | 100µM* | i | -11%[87.6 µM] | 8%[87.6 µM] | 17 | -13%[172 µM]
Cc1nnc(-c2cc(-c3cnn(C)c3)ccn2)n1-c1ccccc1 | 89µM* | i | -6%[87.6 µM] | -14%[87.6 µM] | 6 | ?
Cc1ccc(C(=O)NC2CCN(C(=O)N3CC4CC(C3)[C@H]3CCCC(=O)N3C4)CC2)cn1 (some centres not stated) | -1% | i | ? | 14% | 3 | 0%

Compound activity as filed in PubChem.
